These results are taken from PubChem BioAssay AID504332 (National Center for Advancing Translational Sciences (NCATS), 2011).

The structures appear in SMILES notation. Screen size: about 350,000 compounds; about 31,000 (8.9%) were called active. Inconclusive results (about 15%) are left out. Calls come from the whole dose curve; as a rule, active = well fitted inhibition curve with a large enough effect; inconclusive = small, poorly fitted or top-dose-only effect; inactive = no such curve, though single readings can be large or run the other way. For the sample, actives were picked, then their nearest neighbours and some compounds at random.
% is set by controls: 0 for no effect and ±100 for the full control effect; potency is the fitted concentration of half-maximal effect.

Chain of Histone-lysine N-methyltransferase EHMT2 (Homo sapiens) (Q96KQ7 913-1193 limits assumed): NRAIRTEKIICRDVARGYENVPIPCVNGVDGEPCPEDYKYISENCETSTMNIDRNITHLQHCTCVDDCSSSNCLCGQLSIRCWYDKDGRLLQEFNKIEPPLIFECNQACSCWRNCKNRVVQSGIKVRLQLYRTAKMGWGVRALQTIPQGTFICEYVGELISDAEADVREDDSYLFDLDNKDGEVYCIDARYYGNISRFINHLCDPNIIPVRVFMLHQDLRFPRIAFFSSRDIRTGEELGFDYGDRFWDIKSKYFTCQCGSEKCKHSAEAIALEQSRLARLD

This assay addresses Histone-lysine N-methyltransferase EHMT2 (Homo sapiens) (UniProt Q96KQ7). The assay is described as follows: qHTS Assay for Inhibitors of Histone Lysine Methyltransferase G9a. Note: nearly all actives have a fitted effect of over 75% in size. The conditions noted are these: G9a H3K9 monomethylation, AlphaScreen, 2 h; series mostly up to 59 µM; activity, negative = inhibition: at the top concentration. The source says:
Methylated lysines, on the N-terminal tails of histone proteins serve as epigenetic markers to recruit factors that can then modify local chromatin structure to lead to functional consequences. G9a and other members of the SUV39 family of the SET domain-containing superfamily of histone lysine methyltransferases (HMT) have been identified to specifically methylate Lys9 of histone H3 (H3K9). G9a catalyzes the mono- and di-methylation of H3K9 in mammalian euchromatic regions, where the resulting H3K9me2 is indicative of transcriptional repression. […] The inhibition of G9a will result in transcriptional activation and work synergistically with DNA methyltransferase and histone deacetylase inhibitors, to kill cancer cells. This qHTS assay for identification of G9a inhibitors is a chemiluminescence based AlphaScreen (PerkinElmer). Methylation of biotinylated-histone peptide is measured through specific antibody-based detection, in conjunction with streptavidin-coated donor and anti-IgG antibody-coated acceptor beads. The method is particularly well suited for detection of inhibitors acting by the desired histone peptide competitive mechanism and is applicable to testing other HMTs. Although AlphaScreen has significant advantages with its utility in a variety of epigenetic target assays, the primary screening data provided in this deposition should be used with caution due to the prevalence of screening artifacts. An AlphaScreen counterscreen is highly recommended to be run against any putative actives to eliminate non specific artifacts. Alternatively, one can use other AlphaScreen assays in PubChem to filter out promiscuous hits. Quinn et al. A chemiluminescence-based method for identification of histone lysine methyltransferase inhibitors. Mol Biosyst 6(5): 782-8. 2010. PMID: 20567762 [2] Baell,Holloway. New substructure filters for removal of pan assay interference compounds (PAINS) from screening libraries and for their exclusion in bioassays. J Med Chem. 53(7):2719-40. 2010. PMID: 20131845 NIH Molecular Libraries Probe Production Network [MLPCN] NIH Chemical Genomics Center [NCGC] Structural Genomics Consortium (SGC) NIH Grant: 5U54 MH084681-02
To each well of a 1,536w plate, 2ul of HMT enzyme (final 20nM) were added, using a nanoliter dispenser. The G9a- and GLP-inhibitor BIX-01294 (CID: 25150857) are used as an intraplate control, with a 16-point titration in duplicate. A Kalypsys pin-tool transferred 23nl of library compound solution in DMSO to each well. Following a 15 min incubation of enzyme with compounds at room temperature, 1ul mixture of b-H3K9 peptide substrate (final 500nM) and SAM cofactor (final 20uM) were added. Reactions were allowed to proceed at room temperature for 2 hours. Methylated b-H3K9 peptide product was detected with 0.5 ug/mL rabbit polyclonal anti-monomethyl histone H3K9 antibody (Abcam Inc., Cambridge, MA) and 20 ug/mL each streptavidin-coated donor and anti-rabbit IgG acceptor AlphaScreen beads. Antibody and beads were added in a 1ul dispense, for a final volume of 4ul, and plates were incubated, protected from the light, for 10 min at room temperature. Microplates were then read on an EnVision multilabel plate reader using the 1,536 plate HTS AlphaScreen aperture (excitation time 80 ms, measurement time 240 ms).
Background: qHTS replaces the single test concentration by a dilution series.
In the case of `Cc1ccc(Cl)cc1N1CCN(S(=O)(=O)c2cc3[nH]c(=O)c(=O)[nH]c3cc2C)CC1`, the “activity, negative = inhibition” value was -35.6% (inactive).

Consider `CCOC(=O)c1ccccc1NC(=O)CC1Nc2ccccc2NC1=O` (centres undefined), for which the “activity, negative = inhibition” value is -4.54% (inactive).

In the case of `COc1cc2ccccc2cc1C(=O)N(CCN(C)C)c1nc2c(F)cccc2s1`, the Potency was 44.7 µM (active).

In the case of `CCOc1ccc(NC(=O)c2nc(SCC)ncc2Cl)cc1`, the “activity, negative = inhibition” value is -3.51% [at 102 µM] (inactive).

In the case of `Cc1ccccc1C(=O)NC(=S)Nc1ccc(N2CCN(C(=O)c3ccccc3)CC2)cc1`, the “activity, negative = inhibition” value was -1.64% [at 102 µM] (inactive).

On to `CSCCC(NC(=O)c1ccccc1)C(=O)N1CCN(Cc2ccc(Cl)cc2)CC1` (centres undefined), for which the “activity, negative = inhibition” value was 10.6% [at 0.501 µM] (inactive).

On to `CCN(CC)c1ccc(/C=N/NC(=O)CNC(=O)c2cccnc2)cc1`, for which the “activity, negative = inhibition” value was -26.8% [at 102 µM] (inactive).

On to `O=C(Nc1ccc2ccccc2c1)/C(=C/c1cccc(Br)c1)NC(=O)c1ccco1`, for which the “activity, negative = inhibition” value is 11.4% [at 102 µM] (inactive).

Take `O=C(N/N=C/c1c[nH]c2ccccc12)c1ccccc1O`: the “activity, negative = inhibition” value is 14.7% [at 102 µM] (inactive).

`Cc1ccc(CNC(=O)CCS(=O)(=O)c2ccc3c(c2)CC(C)N3C(=O)C2CC2)o1` (centres undefined): the “activity, negative = inhibition” value is 17.4% [at 0.0925 µM] (inactive).

As for `C=CCn1c(CCc2ccc(OC(C)C)cc2)n[nH]c1=S`, the “activity, negative = inhibition” value is 9.89% [at 102 µM] (inactive).

Turning to `CC(C)N1CCC(=NNc2ccc([N+](=O)[O-])cc2S(=O)(=O)N2CCOCC2)CC1`, the Potency was 15.8 µM (active).

On to `COc1ccc(CCNC(=O)c2nn(C)c3c2CSc2ccccc2-3)cc1OC`, for which the “activity, negative = inhibition” value is -43% (inactive).

For `O=Cc1cn(Cc2ccccc2)nc1-c1cccnc1`, the “activity, negative = inhibition” value was -15.5% [at 102 µM] (inactive).

As to `CN(C)c1ccc(N/C=C/C(=O)C(F)(F)F)cc1`, the Potency was 7.08 µM (active).

Turning to `C/C(=N\NS(=O)(=O)c1cccc([N+](=O)[O-])c1)c1cc2ccccc2o1`, the Potency is 12.6 µM (active).

On to `Cc1cccc(CS(=O)(=O)c2ncc(Cl)c(C(=O)Nc3ccc(F)cc3)n2)c1`, for which the Potency was 28.2 µM (active).

As for `CC1=C(C(=O)OCc2ccccc2)C(c2ccco2)n2ncnc2N1` (centres undefined), the activity, negative = inhibition was -34% [at 102 µM] (inactive).

On to `CCOc1ccc(C(=O)CCC(=O)Nc2ccncc2)cc1`, for which the “activity, negative = inhibition” value was -14% [at 12.7 µM] (inactive).

On to `O=C(NCc1ccccc1)c1ccc2c(c1)nc1n2CCCCC1`, for which the “activity, negative = inhibition” value was 14.7% (inactive).

In the case of `CC1(C(=O)NNC(=S)NCC2CCCO2)CC1(Cl)Cl` (centres undefined), the “activity, negative = inhibition” value is 55.8% [at 102 µM] (inactive).

Consider `COc1ccc(CC(=O)OC(C)C(=O)Nc2ccc(S(N)(=O)=O)cc2)cc1` (centres undefined), for which the activity, negative = inhibition was -8.93% [at 2.33 µM] (inactive).

`Cc1ccc(C)c(N2CCN(Cc3nnc(-c4ccccc4)o3)CC2)c1`: the “activity, negative = inhibition” value is -2.97% (inactive).

As for `C/C(CC1CC(C)(C)OC1=O)=N/Nc1nc(-c2ccccc2)cs1` (centres undefined), the Potency was 3.16 µM (active).

Turning to `CCCc1cc(=O)[nH]c2nnc(SCC(=O)Nc3nnc(SCC)s3)n12`, the “activity, negative = inhibition” value was -30.1% [at 102 µM] (inactive).

Regarding `CCc1ccc(C2C(C#N)=C(N)N(N(C)C)C3=C2C(=O)CCC3)s1` (centres undefined), the “activity, negative = inhibition” value is -12.3% (inactive).

For `CC(=O)N(OCc1ccc(OC(C)C)c(Cl)c1)C(C)=O`, the “activity, negative = inhibition” value is -0.368% [at 102 µM] (inactive).

As to `O=S(=O)(O)c1nc2ccccc2n1Cc1ccc(Cl)cc1`, the Potency is 50.1 µM (active).

`CCc1ccccc1NC(=O)CN(C)C(=O)c1cc(C2CC2)nn1-c1ccccc1`: the activity, negative = inhibition is 14.2% [at 12.7 µM] (inactive).

As for `CC(=O)CCC(=O)c1ccc2ccccc2c1`, the “activity, negative = inhibition” value is 18.9% (inactive).

`COc1ccc(Cc2nnc(SCC(=O)N(c3ccccc3)C(C)C)n(N)c2=O)cc1`: the activity, negative = inhibition is 1.31% [at 102 µM] (inactive).

Take `COc1cccc(C(=O)NC(=O)Nc2ccc(-c3cc(C(F)(F)F)nn3-c3ccccc3)cc2)c1`: the “activity, negative = inhibition” value was 11.4% (inactive).

For the compound `CC(=O)c1ccc(OCCN2CCOCC2)cc1`, the Potency was 25.1 µM (active).

For the compound `Cc1cc(CN(C)C(=O)c2cc(COc3ccc(C)c(C)c3)on2)n[nH]1`, the “activity, negative = inhibition” value is 25.5% [at 102 µM] (inactive).

On to `CC(C)c1ccc(S(=O)(=O)N2CCN(C(C)C(=O)NC3CCCC3)CC2)cc1` (centres undefined), for which the activity, negative = inhibition was -7.57% [at 2.33 µM] (inactive).

In the case of `Cc1ccc(-n2ncc3c(NCCCn4ccnc4)ncnc32)cc1Cl`, the “activity, negative = inhibition” value was -32.6% (inactive).

`C=CCOC(=O)C1=C(C)NC(C)=C(C(=O)OCC=C)C1c1cccs1`: the “activity, negative = inhibition” value was 15.7% (inactive).

As for `O=C(c1cc(COc2ccc(F)c(F)c2)on1)N1CCOCC1`, the “activity, negative = inhibition” value is -4.01% [at 0.501 µM] (inactive).

As for `O=S(=O)(NCCc1ccccn1)c1cc(Cl)cc(Cl)c1O`, the activity, negative = inhibition was 22.1% [at 2.33 µM] (inactive).

As to `CC1CCN(C(=O)COC(=O)CCC(=O)c2cccs2)CC1`, the activity, negative = inhibition was -38.9% [at 102 µM] (inactive).

Regarding `Cc1c(Cl)cccc1NC(=O)c1noc2c1CCCC2`, the “activity, negative = inhibition” value is 8.61% (inactive).

With `Cc1nc2cc(NCc3cccs3)ccc2n1C`, the Potency was 7.94 µM (active).

As to `CCOc1ccc(OCC)c(NS(=O)(=O)c2ccc3[nH]c(=O)ccc3c2)c1`, the “activity, negative = inhibition” value was 3% (inactive).

For the compound `O=C(NCCN1CCOCC1)c1ccc(/C=C2\Sc3ccccc3N(Cc3ccc(F)cc3)C2=O)cc1`, the Potency was 28.2 µM (active).

With `Nc1ccc(C(=O)NCc2ccccc2)cc1`, the activity, negative = inhibition is -1.36% [at 102 µM] (inactive).

As to `C[N+](C)(C)CCNC(=O)c1cc[n+](Cc2ccccc2)c(/C=N/O)c1`, the Potency was 10 µM (active).

Turning to `COC(=O)c1ccc(/C=N\n2c(C)nnc2C)cc1`, the “activity, negative = inhibition” value was -23% (inactive).

Take `COc1ccc(C(=O)CC(=O)C(=O)Nc2cc([N+](=O)[O-])ccc2OC)cc1`: the “activity, negative = inhibition” value was 13.4% [at 102 µM] (inactive).

Take `Cc1ccccc1OCC(=O)N(Cc1cccc(F)c1)C1CCS(=O)(=O)C1` (centres undefined): the “activity, negative = inhibition” value is 65.3% [at 102 µM] (inactive).
